GSH bead fluor: GSH bead compound fluorescence profile; GSH beads flow cytometry, compound fluorescence 488/530 nm; stronger effect = higher value; 0.25% of 190,000 active; fluorescence (KMESF) at 10 µM; in the data active = fluorescence above about 89;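 also: glutathione beads carrying GST-tagged Bcl family fusion proteins plus one bare bead set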
RGS7-Gao: modulates binding of RGS7 to human Galphao | P09471 | Multiplexed bead flow cytometry; actives lie on both sides | binding response (% of control), % at 10 µM | 0.35% of 220,000 active | AID 1439; in the data active = binding response below about 49% or above about 150%; inconclusive = no clear call, values can overlap the other calls; inactive = in between;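 also: fluorescent Galphao held in activated GDP-AlF4 state binding bead-coupled RGS7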
Target sequence (P09471 whole entry, looked up): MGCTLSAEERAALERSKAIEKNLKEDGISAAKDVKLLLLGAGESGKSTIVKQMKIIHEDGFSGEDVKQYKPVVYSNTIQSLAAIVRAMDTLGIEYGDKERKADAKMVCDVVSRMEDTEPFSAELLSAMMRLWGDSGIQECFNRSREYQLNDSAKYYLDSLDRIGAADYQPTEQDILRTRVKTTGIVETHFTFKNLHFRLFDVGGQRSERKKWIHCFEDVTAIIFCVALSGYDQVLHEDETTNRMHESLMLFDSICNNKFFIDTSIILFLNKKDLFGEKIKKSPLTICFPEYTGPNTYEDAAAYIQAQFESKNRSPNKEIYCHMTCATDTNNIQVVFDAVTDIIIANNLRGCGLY
RGS16-Gao HTS: regulators of human RGS16-Galphao interaction | 0.38% of 220,000 active | binding response (% of control), % at 10 µM | bead-based flow cytometry RGS16-Galphao binding, fluorescence; actives lie on both sides | O15492+P09471 | AID 1441;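 also: Galphao activated by GDP with aluminum fluoride before binding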
RGS4-Gao reg: human RGS4-Galphao interaction regulation. P09471. Multiplexed bead flow cytometry, RGS4-Galphao binding; actives lie on both sides. binding response (% of control), % at 10 µM. 0.33% of 220,000 active. AID 1415; in the data active = binding response below about 49% or above about 150%; inactive = in between;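 also: fluorescent Galphao activated with aluminum fluoride binding bead-coupled RGS4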
RGS8-Gao reg: human RGS8-Galphao interaction regulation; AID 1423; response (percent of control binding), % at 10 µM; 0.34% of 220,000 active; multiplexed bead flow cytometry, RGS8-Galphao binding; actives lie on both sides; P09471; in the data active = response below about 60% or above about 140%; inactive = in between;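 also: Galphao activated as the GDP aluminium fluoride complex binding bead-coupled RGS8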
Avidin fluor: avidin bead compound fluorescence profile. Avidin beads, compound fluorescence 488/530 nm, flow cytometry; stronger effect = higher value. fluorescence (KMESF) at 10 µM. 0.38% of 220,000 active; in the data active = fluorescence above about 47
RGS4-Gao HTS: regulators of human RGS4-Galphao interaction; 99% of 1,600 active; multiplexed bead flow cytometry, RGS–Galpha-o binding; shares compounds with RGS16-Gao HTS; AID 1504; RGS4–Galpha-o binding response, % at 10 µM;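 also: fluorescently labeled Galpha-o bound to GDP with aluminium fluoride binding biotinylated RGS beads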
Biotin-avidin: interferes with biotinylated probe binding to avidin beads; shares compounds with RGS16-Gao HTS; streptavidin beads, fluorescein-biotin binding, flow cytometry; inhibition, % at 10 µM; 1,700 tested, under 10 active; AID 1783;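 active = inhibition above 50%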;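 also: median green fluorescence of gated singlet beads compared with DMSO control wells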
RGS8-Gao single: confirmation of regulators of human RGS8-Galphao interaction. binding response (% of control), % at 10 µM. bead-based flow cytometry RGS8-Galphao binding, fluorescence; actives lie on both sides. AID 1836. 3% of 1,700 active. shares compounds with RGS16-Gao HTS; in the data active = binding response below about 72% or above about 130%; inactive = in between;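 also: Galphao activated as GDP AlF4 complex before binding bead RGS8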
RGS7-Gao confirm: confirmation of regulators of human RGS7-Galphao interaction | 7.8% of 1,700 active | response (percent of control binding), % at 10 µM | AID 1837 | shares compounds with RGS16-Gao HTS | bead-based flow cytometry RGS7-Galphao binding; actives lie on both sides; in the data active = response below about 75% or above about 130%; inactive = in between;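 also: fluorescent Galphao activated with GDP and aluminum fluoride binding bead-coupled RGS7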
RGS16-Gao conf: confirmation of regulators of human RGS16-Galphao interaction; shares compounds with RGS16-Gao HTS; bead-based flow cytometry, RGS16-Galphao binding; actives lie on both sides; response (% of control binding), % at 10 µM; 4% of 1,700 active; AID 1838; in the data active = response below about 74% or above about 130%; inactive = in between;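 also: Galphao activated as the GDP aluminium fluoride complex binding bead-coupled RGS16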
RGS4-Gao confirm: RGS4-Galphao interaction regulation, single point confirmation; 4% of 1,700 active; binding response (% of control), % at 10 µM; AID 1840; RGS4-Galphao binding, multiplexed bead flow cytometry; actives lie on both sides; shares compounds with RGS16-Gao HTS; in the data active = binding response below about 74% or above about 130%; inactive = in between
RGS19-Gao conf: confirmation of regulators of human RGS19-Galphao interaction. shares compounds with RGS16-Gao HTS. bead-based flow cytometry RGS19-Galphao binding; actives lie on both sides. response (percent of control binding), % at 10 µM. 5% of 1,700 active; in the data active = response below about 50% or above about 160%; inactive = in between
Target sequence (P09471 whole entry, looked up): as above
Target sequence (P49795 whole entry, looked up): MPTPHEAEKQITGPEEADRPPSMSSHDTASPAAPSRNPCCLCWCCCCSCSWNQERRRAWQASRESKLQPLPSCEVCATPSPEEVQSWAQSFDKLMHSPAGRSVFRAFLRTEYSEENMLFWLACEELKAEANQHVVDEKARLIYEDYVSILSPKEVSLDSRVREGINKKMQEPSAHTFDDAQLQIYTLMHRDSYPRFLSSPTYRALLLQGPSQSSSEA
Hits are given with their value; - = inactive; ? = inconclusive; . = not tested or not shown; + = active, no number; [ ] = another dose, or the depositor's remark. Hits are enriched below; roughly 1.2% of the tested compounds scored in any of these assays. Unless noted, no rule for the calls is given here.

SMILES	GSH bead fluor	RGS7-Gao	RGS16-Gao HTS	RGS4-Gao reg	RGS8-Gao reg	Avidin fluor	RGS4-Gao HTS	Biotin-avidin	RGS8-Gao single	RGS7-Gao confirm	RGS16-Gao conf	RGS4-Gao confirm	RGS19-Gao conf
O=S(=O)(c1cccc2nsnc12)N1CCN(c2ncccn2)CC1	-	-	-	-	-	-	.	.	.	.	.	.	.
COc1ccccc1NC(=O)CCC(=O)N/N=C(/C)c1ccc(C)cc1	-	-	15.6	-	-	-	89.6	-	-	-	-	-	-
COc1ccc(OC)c(C2=NOC(C(=O)Nc3ccccc3SC)C2)c1 (stereo not drawn)	-	-	-	-	-	-	.	.	.	.	.	.	.
Cc1nn(CC2CC2)c(=O)n1-c1ccc(Cl)cc1	-	?	-	-	-	-	.	.	.	.	.	.	.
COc1ccccc1N1CCN(S(=O)(=O)c2ccc3c4c(cccc24)C(=O)N3)CC1	-	-	-	-	-	-	.	.	.	.	.	.	.
Cc1cc(-n2c(=O)c(C#N)cc3c(=O)n4cccc(C)c4nc32)no1	-	-	-	-	-	-	.	.	.	.	.	.	.
CSc1nc(-c2ccccc2)nn1S(=O)(=O)c1ccccc1	-	171[activator]	199[activator]	173[activator]	-	96	.	-	-	-	-	-	-
Cc1ccc(S(=O)(=O)Nc2ccc(N3CCOCC3)cc2)cc1	-	-	-64	-	-	-	86	-	-	-	-	-	-
CCOC(=O)c1sc(NC(=O)CSc2nnc(Cc3ccccc3)o2)c(C#N)c1C	-	-	19	-	-	-	101	-	70	143[activator]	51	-	33
Cc1cc(/C=N/Nc2nc(N3CCOCC3)nc(N3CCOCC3)n2)c(C)n1-c1ccccc1	-	-	-	27	7.9	58	.	-	-	-	-	-	-
Nc1cc(-c2cccc(F)c2)nn1S(=O)(=O)c1cccc2nsnc12	-	-	-	-	-	-	.	.	.	.	.	.	.
C=CCn1c(SCC(=O)NCc2ccco2)nc2ccccc2c1=O	-	-	-	-	-	-	.	.	.	.	.	.	.
COc1ccccc1Nc1nc(N)nc(CN2CCC(Cc3ccccc3)CC2)n1	-	161.8[activator]	-	178.2[activator]	164.8[activator]	-	.	-	-	-	-	-	-
Cc1ccc(-n2ncc3c(=O)[nH]c(SCC(=O)N4CCCC4)nc32)cc1C	-	-	-	-	-	-	.	.	.	.	.	.	.
CC(=O)NCCNS(=O)(=O)c1ccc(C)c([N+](=O)[O-])c1	.	-	-	-	-	-	.	.	.	.	.	.	.
C#CCNC(=O)C1=C[C@@H](C(C)(C)C)C[C@@H](OCc2ccc(CO)cc2)O1	-	21	17	30	22	-	.	-	-	-	-	-	-
COCCCNC(=O)CSc1ccc(Cl)cc1	-	-	-	-	-	-	.	.	.	.	.	.	.
CCCCn1c(-c2csc(C(C)C)c2)n[nH]c1=S	-	-	-	-	-	-	.	-	-	-	-	-	-
CCN(CC)CCOC(=O)c1ccc([N+](=O)[O-])cc1	.	?	-	-	-	-	.	.	.	.	.	.	.
O=C(O)CCc1ccc(-c2ccccc2)o1	-	-	-	-	-	-	.	.	.	.	.	.	.
COc1cc(S(=O)(=O)Nc2cccc(C)c2)ccc1NC(=O)c1cccnc1	-	-	-	-	-	-	.	.	.	.	.	.	.
CCCn1c(SCC(=O)N2CCCC2)nc2c1c(=O)n(C)c(=O)n2C	-	187.5[activator]	-	156.5[activator]	-	77	.	-	-	-	-	-	-
Cc1cc(NC(=O)CSc2nc(-c3ccccc3)cs2)no1	-	.	.	.	.	.	.	-	-	-	-	-	-
O=C(C1CCC(N2C(=O)C3CC=CCC3C2=O)CC1)N1CCCCC1 (stereo not drawn)	-	-	-	-	170[activator]	-	129	-	-	-	-	-	-
Cc1ccc(C(C(=O)NCC2CCCO2)N(Cc2ccccc2)C(=O)c2ccc(-c3ccccc3)[nH]2)o1 (stereo not drawn)	-	-	-	-	-	-	.	.	.	.	.	.	.
SMILES	GSH bead fluor	RGS7-Gao	RGS16-Gao HTS	RGS4-Gao reg	RGS8-Gao reg	Avidin fluor	RGS4-Gao HTS	Biotin-avidin	RGS8-Gao single	RGS7-Gao confirm	RGS16-Gao conf	RGS4-Gao confirm	RGS19-Gao conf
O=S(=O)(N/N=C/c1ccccc1F)c1ccccc1	-	?	11.2	22.3	14.0	-	.	-	-	-	-	-	-
FC(F)(F)c1nnc2ccc(N3CCCC3)nn12	-	-	-	-	-	-	.	.	.	.	.	.	.
Cc1ccc(NC(=O)Nc2cccs2)cc1	-	-	-	-	-	-	.	.	.	.	.	.	.
O=C(CCCOc1ccc(Cl)cc1Cl)Nc1ccncc1	-	.	.	.	.	.	.	-	-	-	-	-	-
COc1ccccc1N1CCN(S(=O)(=O)c2ccc3c4c(cccc24)C(=O)N3C)CC1	-	-3.9	-18.9	-21.1	15.6	-	.	-	-	-	-	-	-
O=C(/C=C/c1ccccc1)NNC(=O)C1CC1	-	.	.	.	.	.	.	-	-	-	-	-	-
CCN1/C(=C/C=C/C=C/c2sc3ccccc3[n+]2CC)Sc2ccccc21	-	-	-	31.0	-	.	.	-	63.5	-	58.3	-8.0	.
Cc1cc(Oc2ccc([N+](=O)[O-])cc2)nc(N2CCOCC2)n1	.	?	-	-	-	-	.	.	.	.	.	.	.
COc1cc(N(C(=O)Cc2cccs2)C(C(=O)NC2CCCCC2)c2cccc(OC)c2OC)ccc1-n1cnnn1 (stereo not drawn)	-	-	24	-	-	-	92	-	-	-	-	-	-
CSc1nc(-c2ccccc2)nn1S(=O)(=O)c1ccc(Cl)cc1	-	-	-	-	-	-	.	.	.	.	.	.	.
CC1CCCC(C)N1S(=O)(=O)c1ccc(S(=O)(=O)NCc2ccccc2)cc1 (stereo not drawn)	-	-	22.2	-	-	-	89.8	-	-	-	-	-	-

Source: PubChem BioAssay
